Measurements: PMC7862700, “An all-to-all approach to the identification of sequence-specific readers for epigenetic DNA modifications on cytosine”

Columns and labels:
Assay in all cases: DAPPL (digital affinity profiling via proximity ligation, sequencing); 10 mM Tris-HCl pH 7.5, 50 mM NaCl, 1 mM DTT, 4% glycerol, room temperature, 30 min; GST-TFs on glutathione beads, 16-mer random dsDNA library, 0.1% formaldehyde crosslink after washing; high values mean tight binding
FLI1 = target: T1, FLI1 (Homo sapiens, UniProt Q01543 1-452); settings: protein: recombinant; tags: N-terminal GST; dsDNA, one strand shown
T1 sequence: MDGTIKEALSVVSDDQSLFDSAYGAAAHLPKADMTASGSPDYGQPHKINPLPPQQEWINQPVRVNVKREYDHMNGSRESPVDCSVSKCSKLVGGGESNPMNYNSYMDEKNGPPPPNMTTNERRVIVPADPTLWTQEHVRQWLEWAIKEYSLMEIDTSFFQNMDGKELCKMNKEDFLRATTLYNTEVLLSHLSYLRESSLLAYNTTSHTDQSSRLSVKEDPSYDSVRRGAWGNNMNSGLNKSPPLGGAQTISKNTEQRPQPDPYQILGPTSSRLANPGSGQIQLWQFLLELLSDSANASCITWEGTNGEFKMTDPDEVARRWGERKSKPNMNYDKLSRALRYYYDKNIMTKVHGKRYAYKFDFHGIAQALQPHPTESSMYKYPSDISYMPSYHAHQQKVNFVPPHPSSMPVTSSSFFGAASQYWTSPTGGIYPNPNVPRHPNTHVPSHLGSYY
Summary of the method: (§1)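 Binding signal is each hexamer's read frequency for a factor divided by its frequency in the tag-only sample. The factors were GST-fused human transcription factors from yeast, captured on glutathione beads, DNA-barcoded and pooled with that sample. Pools were incubated with 200 nmole of a random double-stranded 16-mer DNA library in Tris/NaCl/DTT/glycerol buffer at room temperature for 30 min, then washed, crosslinked with 0.1% formaldehyde, proximity-ligated with BsaI/T4 ligase (1 h, 37 °C), PCR-amplified and sequenced on an Illumina NextSeq500.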

ELK1 = target: T2, ELK1 (Homo sapiens, UniProt P19419 1-428); settings: protein: recombinant; tags: N-terminal GST; dsDNA, one strand shown
T2 sequence: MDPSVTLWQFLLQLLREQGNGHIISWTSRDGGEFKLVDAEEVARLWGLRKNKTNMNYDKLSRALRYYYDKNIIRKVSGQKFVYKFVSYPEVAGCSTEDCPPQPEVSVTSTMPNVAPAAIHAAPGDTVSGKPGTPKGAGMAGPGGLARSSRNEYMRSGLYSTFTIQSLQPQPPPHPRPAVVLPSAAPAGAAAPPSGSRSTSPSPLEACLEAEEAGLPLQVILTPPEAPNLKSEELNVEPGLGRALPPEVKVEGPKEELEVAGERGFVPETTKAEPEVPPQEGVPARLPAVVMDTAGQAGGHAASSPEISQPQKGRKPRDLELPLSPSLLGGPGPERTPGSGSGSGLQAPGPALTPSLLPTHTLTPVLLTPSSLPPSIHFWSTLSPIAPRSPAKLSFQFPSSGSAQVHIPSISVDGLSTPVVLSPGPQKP
Summary of the method: as §1

GABPA = target: T3, GABPA (Homo sapiens, UniProt Q06546 1-454); settings: protein: recombinant; tags: N-terminal GST; dsDNA, one strand shown
T3 sequence: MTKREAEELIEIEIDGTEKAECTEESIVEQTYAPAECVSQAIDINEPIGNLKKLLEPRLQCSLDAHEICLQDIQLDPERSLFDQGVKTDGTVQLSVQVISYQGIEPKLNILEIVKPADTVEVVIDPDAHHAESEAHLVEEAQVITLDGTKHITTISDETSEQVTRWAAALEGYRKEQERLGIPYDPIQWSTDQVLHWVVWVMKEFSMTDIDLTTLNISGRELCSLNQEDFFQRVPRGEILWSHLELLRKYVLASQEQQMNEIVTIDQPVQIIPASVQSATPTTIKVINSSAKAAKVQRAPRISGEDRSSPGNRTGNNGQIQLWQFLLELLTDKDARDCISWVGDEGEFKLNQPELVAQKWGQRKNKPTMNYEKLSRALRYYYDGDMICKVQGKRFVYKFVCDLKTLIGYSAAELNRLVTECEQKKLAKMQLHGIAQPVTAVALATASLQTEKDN
Summary of the method: as §1

ERG = target: T4, ERG (Homo sapiens, UniProt P11308 1-479); settings: protein: recombinant; tags: N-terminal GST; dsDNA, one strand shown
T4 sequence: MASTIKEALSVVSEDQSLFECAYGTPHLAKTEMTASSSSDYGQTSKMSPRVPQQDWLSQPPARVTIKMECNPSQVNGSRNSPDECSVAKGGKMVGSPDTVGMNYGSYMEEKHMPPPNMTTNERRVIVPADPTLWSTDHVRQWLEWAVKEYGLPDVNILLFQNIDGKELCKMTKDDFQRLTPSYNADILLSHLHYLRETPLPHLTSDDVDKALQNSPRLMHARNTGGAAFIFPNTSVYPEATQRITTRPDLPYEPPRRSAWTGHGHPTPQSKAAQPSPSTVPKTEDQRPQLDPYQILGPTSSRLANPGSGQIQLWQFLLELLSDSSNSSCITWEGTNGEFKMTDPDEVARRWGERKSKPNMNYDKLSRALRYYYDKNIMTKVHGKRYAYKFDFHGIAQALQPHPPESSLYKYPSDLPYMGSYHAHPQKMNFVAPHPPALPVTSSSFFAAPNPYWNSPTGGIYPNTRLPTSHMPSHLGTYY
Summary of the method: as §1

ELF1 = ELF1 (Homo sapiens, UniProt P32519 1-619); settings: protein: recombinant; tags: N-terminal GST; dsDNA, one strand shown
Summary of the method: as §1

EHF = target: T5, EHF (Homo sapiens, UniProt Q9NZC4 1-300); settings: protein: recombinant; tags: N-terminal GST; dsDNA, one strand shown
T5 sequence: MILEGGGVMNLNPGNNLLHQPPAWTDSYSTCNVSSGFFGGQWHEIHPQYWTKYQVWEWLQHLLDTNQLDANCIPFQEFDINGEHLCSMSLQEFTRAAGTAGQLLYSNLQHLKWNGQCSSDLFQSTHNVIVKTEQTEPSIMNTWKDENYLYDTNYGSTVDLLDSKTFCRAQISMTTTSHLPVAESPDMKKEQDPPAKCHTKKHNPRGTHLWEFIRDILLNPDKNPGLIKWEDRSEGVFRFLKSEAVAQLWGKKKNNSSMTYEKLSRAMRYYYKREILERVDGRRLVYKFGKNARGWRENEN
Summary of the method: as §1

SPI1 = SPI1 (Homo sapiens, UniProt P17947 1-270); settings: protein: recombinant; tags: N-terminal GST; dsDNA, one strand shown
Summary of the method: as §1

SPIB = SPIB (Homo sapiens, UniProt Q01892 1-262); settings: protein: recombinant; tags: N-terminal GST; dsDNA, one strand shown
Summary of the method: as §1

ELK3 = target: T6, ELK3 (Homo sapiens, UniProt P41970 1-407); settings: protein: recombinant; tags: N-terminal GST; dsDNA, one strand shown
T6 sequence: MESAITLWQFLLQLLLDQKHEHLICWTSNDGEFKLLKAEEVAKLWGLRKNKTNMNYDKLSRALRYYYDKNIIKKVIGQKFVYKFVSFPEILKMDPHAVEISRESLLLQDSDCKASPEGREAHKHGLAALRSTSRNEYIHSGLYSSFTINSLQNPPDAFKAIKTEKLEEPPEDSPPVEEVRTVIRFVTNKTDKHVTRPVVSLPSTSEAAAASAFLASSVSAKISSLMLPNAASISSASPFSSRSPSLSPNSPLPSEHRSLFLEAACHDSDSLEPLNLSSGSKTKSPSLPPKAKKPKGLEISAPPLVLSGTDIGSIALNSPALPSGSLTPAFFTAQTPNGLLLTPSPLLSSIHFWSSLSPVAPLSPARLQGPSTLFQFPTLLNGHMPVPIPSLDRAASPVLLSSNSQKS
Summary of the method: as §1

FEV = target: T7, FEV (Homo sapiens, UniProt Q99581 1-238); settings: protein: recombinant; tags: N-terminal GST; dsDNA, one strand shown
T7 sequence: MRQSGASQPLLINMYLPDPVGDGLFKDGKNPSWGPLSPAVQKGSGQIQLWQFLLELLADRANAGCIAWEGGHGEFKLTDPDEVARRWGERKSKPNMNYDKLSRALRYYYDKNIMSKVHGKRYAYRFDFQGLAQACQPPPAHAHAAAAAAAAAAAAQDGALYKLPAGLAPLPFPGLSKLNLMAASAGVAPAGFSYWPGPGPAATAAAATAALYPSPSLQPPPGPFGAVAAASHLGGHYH
Summary of the method: as §1

ETV5 = ETV5 (Homo sapiens, UniProt P41161 1-510); settings: protein: recombinant; tags: N-terminal GST; dsDNA, one strand shown
Summary of the method: as §1

HSF1 = HSF1 (Homo sapiens, UniProt Q00613 1-529); settings: protein: recombinant; tags: N-terminal GST; chain copies: 3; dsDNA, one strand shown
Summary of the method: as §1

SPIC = target: T8, SPIC (Homo sapiens, UniProt Q8N5J4 1-248); settings: protein: recombinant; tags: N-terminal GST; dsDNA, one strand shown
T8 sequence: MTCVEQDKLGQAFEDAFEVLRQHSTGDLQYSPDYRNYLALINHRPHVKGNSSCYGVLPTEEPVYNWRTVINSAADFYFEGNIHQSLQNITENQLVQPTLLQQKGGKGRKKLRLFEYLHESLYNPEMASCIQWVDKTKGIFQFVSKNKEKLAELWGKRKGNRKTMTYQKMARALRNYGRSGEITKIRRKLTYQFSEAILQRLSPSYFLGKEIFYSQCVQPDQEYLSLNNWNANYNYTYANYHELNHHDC
Summary of the method: as §1

ELF4 = ELF4 (Homo sapiens, UniProt Q99607 1-663); settings: protein: recombinant; tags: N-terminal GST; dsDNA, one strand shown
Summary of the method: as §1

ELK4 = target: T9, ELK4 (Homo sapiens, UniProt P28324-2 1-405); settings: protein: recombinant; tags: N-terminal GST; dsDNA, one strand shown
T9 sequence: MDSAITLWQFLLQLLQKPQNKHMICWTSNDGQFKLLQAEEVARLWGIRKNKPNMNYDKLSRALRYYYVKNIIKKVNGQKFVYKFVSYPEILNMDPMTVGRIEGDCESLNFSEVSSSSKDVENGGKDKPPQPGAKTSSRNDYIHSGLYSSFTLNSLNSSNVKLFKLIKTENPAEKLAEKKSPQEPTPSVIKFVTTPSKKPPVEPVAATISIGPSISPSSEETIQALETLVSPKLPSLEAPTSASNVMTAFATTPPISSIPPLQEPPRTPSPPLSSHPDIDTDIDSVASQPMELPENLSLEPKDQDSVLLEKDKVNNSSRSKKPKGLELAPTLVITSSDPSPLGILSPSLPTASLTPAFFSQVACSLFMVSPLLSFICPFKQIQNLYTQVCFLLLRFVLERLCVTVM
Summary of the method: as §1

ETV2 = target: T10, ETV2 (Homo sapiens, UniProt O00321 1-342); settings: protein: recombinant; tags: N-terminal GST; dsDNA, one strand shown
T10 sequence: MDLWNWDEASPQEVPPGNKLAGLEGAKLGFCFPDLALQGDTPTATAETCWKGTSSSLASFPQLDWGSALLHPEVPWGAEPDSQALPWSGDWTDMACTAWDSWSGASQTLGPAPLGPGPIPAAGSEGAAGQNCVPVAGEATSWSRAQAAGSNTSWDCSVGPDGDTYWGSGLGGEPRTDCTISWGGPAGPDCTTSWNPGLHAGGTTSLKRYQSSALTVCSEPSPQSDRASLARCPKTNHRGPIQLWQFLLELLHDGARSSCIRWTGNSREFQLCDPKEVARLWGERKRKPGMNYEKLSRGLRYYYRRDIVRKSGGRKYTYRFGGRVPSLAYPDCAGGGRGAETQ
Summary of the method: as §1

ELF3 = target: T11, ELF3 (Homo sapiens, UniProt P78545 1-371); settings: protein: recombinant; tags: N-terminal GST; dsDNA, one strand shown
T11 sequence: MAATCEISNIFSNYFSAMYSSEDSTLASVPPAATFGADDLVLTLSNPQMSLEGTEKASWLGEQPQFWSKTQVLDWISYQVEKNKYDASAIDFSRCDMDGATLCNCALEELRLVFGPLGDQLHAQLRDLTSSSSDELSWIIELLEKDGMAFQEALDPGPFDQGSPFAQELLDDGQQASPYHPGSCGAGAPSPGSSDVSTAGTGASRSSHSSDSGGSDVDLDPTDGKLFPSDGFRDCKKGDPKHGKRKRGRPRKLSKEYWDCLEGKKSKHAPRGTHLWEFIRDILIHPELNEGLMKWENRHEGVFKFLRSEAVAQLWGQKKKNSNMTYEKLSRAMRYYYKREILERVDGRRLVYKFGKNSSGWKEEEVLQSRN
Summary of the method: as §1

CRX = CRX (Homo sapiens, UniProt O43186 1-299); settings: protein: recombinant; tags: N-terminal GST; dsDNA, one strand shown
Summary of the method: as §1

ETV1 = ETV1 (Homo sapiens, UniProt P50549 1-477); settings: protein: recombinant; tags: N-terminal GST; dsDNA, one strand shown
Summary of the method: as §1

Chain of SPIB (Q01892 whole entry): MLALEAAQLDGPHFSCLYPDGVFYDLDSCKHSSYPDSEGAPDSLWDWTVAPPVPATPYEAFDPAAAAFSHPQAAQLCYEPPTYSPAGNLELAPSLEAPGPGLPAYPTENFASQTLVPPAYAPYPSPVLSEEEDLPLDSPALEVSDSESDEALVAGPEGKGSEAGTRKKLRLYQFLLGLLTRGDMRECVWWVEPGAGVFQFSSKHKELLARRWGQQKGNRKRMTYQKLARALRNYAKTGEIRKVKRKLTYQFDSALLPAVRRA
Chain of ETV5 (P41161 whole entry): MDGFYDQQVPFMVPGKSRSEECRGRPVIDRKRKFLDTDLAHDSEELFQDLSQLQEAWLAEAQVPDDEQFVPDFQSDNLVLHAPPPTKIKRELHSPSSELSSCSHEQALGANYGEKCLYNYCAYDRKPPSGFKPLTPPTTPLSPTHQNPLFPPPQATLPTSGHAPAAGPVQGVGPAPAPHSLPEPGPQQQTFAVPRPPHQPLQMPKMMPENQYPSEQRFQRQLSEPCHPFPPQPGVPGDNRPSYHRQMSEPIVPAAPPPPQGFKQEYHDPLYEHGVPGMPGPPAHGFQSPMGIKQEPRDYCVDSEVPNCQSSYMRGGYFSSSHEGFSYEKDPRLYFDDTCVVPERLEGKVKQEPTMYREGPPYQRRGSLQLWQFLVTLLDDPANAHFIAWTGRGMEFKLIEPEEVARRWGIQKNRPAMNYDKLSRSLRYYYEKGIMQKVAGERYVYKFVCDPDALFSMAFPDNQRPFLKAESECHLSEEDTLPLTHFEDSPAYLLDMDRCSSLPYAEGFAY
Chain of HSF1 (Q00613 whole entry): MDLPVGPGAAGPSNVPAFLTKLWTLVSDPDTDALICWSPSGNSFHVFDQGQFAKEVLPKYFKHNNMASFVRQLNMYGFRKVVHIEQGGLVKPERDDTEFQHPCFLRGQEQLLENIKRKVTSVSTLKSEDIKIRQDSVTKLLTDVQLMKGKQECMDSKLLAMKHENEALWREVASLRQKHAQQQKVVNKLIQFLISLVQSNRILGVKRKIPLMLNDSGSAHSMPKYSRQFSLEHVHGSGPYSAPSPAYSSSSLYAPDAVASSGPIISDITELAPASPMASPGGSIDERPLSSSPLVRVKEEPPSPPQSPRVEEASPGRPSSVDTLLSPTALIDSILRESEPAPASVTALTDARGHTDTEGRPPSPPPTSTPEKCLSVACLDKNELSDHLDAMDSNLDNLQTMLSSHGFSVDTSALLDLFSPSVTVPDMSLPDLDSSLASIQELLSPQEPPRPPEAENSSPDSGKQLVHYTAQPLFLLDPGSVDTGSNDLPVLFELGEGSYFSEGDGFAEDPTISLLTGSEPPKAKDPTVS
Chain of ETV1 (P50549 whole entry): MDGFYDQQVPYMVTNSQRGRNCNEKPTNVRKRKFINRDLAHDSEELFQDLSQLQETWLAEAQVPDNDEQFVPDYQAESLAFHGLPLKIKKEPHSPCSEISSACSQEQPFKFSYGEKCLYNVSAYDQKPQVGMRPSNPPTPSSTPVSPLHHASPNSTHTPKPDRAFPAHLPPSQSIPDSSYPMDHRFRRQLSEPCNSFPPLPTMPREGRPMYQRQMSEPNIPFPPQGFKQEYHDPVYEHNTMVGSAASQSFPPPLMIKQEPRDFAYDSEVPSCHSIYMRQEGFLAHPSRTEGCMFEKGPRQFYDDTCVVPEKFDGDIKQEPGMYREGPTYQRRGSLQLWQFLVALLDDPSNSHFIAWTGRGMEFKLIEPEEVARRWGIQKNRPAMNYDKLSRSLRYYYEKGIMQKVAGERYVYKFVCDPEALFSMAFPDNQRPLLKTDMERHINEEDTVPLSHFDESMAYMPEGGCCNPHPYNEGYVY
Chain of CRX (O43186 whole entry): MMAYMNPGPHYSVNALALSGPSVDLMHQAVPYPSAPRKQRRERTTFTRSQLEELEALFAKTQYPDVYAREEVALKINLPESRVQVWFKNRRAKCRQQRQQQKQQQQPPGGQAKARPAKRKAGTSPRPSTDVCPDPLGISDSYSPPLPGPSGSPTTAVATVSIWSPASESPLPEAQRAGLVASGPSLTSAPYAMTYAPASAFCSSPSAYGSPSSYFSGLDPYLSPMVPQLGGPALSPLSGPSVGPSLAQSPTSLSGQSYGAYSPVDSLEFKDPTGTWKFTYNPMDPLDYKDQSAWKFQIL
Chain of ELF1 (P32519 whole entry): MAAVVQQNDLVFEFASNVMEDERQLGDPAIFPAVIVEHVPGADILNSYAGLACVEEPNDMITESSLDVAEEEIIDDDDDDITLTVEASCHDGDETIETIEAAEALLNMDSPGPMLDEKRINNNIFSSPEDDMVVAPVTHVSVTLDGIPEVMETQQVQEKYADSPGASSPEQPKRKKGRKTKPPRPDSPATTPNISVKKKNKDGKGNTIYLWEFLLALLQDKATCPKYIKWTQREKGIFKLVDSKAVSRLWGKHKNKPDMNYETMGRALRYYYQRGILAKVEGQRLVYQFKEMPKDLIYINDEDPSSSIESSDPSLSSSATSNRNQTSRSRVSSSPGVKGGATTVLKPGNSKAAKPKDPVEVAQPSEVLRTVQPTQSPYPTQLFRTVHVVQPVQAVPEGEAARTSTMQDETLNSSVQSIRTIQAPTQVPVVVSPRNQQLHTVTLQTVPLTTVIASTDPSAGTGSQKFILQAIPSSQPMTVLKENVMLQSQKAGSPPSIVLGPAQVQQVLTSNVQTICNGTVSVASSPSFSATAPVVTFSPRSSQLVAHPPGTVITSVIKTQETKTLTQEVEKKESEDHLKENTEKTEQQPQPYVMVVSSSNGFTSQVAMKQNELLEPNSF
Chain of ELF4 (Q99607 whole entry): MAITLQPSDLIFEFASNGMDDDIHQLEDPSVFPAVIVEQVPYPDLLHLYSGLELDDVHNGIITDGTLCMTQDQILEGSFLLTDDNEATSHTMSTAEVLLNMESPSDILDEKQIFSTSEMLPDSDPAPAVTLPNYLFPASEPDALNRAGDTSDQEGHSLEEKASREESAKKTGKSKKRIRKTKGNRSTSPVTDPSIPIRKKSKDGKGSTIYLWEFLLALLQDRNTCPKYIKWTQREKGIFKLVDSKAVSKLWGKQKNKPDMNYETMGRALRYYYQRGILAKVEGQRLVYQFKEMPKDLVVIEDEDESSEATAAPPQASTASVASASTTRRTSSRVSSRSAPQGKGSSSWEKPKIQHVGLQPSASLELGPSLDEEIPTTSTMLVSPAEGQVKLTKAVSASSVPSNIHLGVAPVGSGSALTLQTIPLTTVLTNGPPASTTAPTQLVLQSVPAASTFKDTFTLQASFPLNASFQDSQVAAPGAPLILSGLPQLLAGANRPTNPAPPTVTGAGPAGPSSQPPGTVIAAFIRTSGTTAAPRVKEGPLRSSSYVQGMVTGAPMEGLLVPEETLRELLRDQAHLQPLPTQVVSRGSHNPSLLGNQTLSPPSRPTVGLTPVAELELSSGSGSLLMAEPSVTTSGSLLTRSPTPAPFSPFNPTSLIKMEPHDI

Q: Which results are given for CGAACA?
A: binding signal (FLI1): 1.09 fold enrichment (6-mer frequency, TF over GST control); binding signal (ELK1): 1.08 fold enrichment (6-mer frequency, TF over GST control); binding signal (GABPA): 1.11 fold enrichment (6-mer frequency, TF over GST control); binding signal (ERG): 1.11 fold enrichment (6-mer frequency, TF over GST control); binding signal (ELF1): 1.13 fold enrichment (6-mer frequency, TF over GST control); binding signal (EHF): 1.14 fold enrichment (6-mer frequency, TF over GST control); binding signal (SPI1): 1.15 fold enrichment (6-mer frequency, TF over GST control); binding signal (SPIB): 1.19 fold enrichment (6-mer frequency, TF over GST control); binding signal (ELK3): 1.09 fold enrichment (6-mer frequency, TF over GST control); binding signal (FEV): 1.06 fold enrichment (6-mer frequency, TF over GST control); binding signal (ETV5): 1.14 fold enrichment (6-mer frequency, TF over GST control); binding signal (HSF1): 1.76 fold enrichment (6-mer frequency, TF over GST control); binding signal (SPIC): 1.11 fold enrichment (6-mer frequency, TF over GST control); binding signal (ELF4): 1.19 fold enrichment (6-mer frequency, TF over GST control); binding signal (ELK4): 1.17 fold enrichment (6-mer frequency, TF over GST control); binding signal (ETV2): 1.22 fold enrichment (6-mer frequency, TF over GST control); binding signal (ELF3): 1.2 fold enrichment (6-mer frequency, TF over GST control); binding signal (CRX): 1.1 fold enrichment (6-mer frequency, TF over GST control); binding signal (ETV1): 1.1 fold enrichment (6-mer frequency, TF over GST control)
